Source: PubChem BioAssay (National Center for Advancing Translational Sciences (NCATS))
Rows were chosen to be rich in hits. Some 3.8% of all compounds tested hit in one or more screens of this group.
TGFb inhibitor: qHTS for Inhibitors of TGF-b. Potency, µM (series often up to 46.1 µM), without a hit: top-dose activity, negative = inhibition, most hits filed as inhibitors. hit rate 1.2% among 410,000. HepG2 CAGA-GFP TGF-b/SMAD3 reporter, GFP fluorescence, 18 h; TGF-beta stimulated, 500 pg/mL final; further: on the % scale 0 is the no-effect control and ±100 the full control effect; nearly all actives have a fitted effect of over 65% in size
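Inhibition of TGF-beta-driven CAGA-GFP reporter expression in HEPG2 cells is measured by cellular GFP fluorescence after 18 h stimulation with 500 pg/mL recombinant TGF-beta in 1% FBS medium at 37 degrees C.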
HepG2 viability: qHTS for Inhibitors of TGF-b: Cytotox Counterscreen | hit rate 0.76% among 410,000 | Potency, µM (doses to about 46.1 µM), without a hit: at the highest dose activity change, negative = cytotoxicity, hits mostly cytotoxic | HepG2 CAGA-GFP viability, ATP luminescence, 18 h
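HepG2 CAGA-GFP cells (1000/well, DMEM with 1% FBS) received compound, then TGF-beta at 500 pg/mL final, and were incubated 18 hours at 37 degrees C. Viability was read by CellTiter-Glo luminescence. Media-only wells were set as complete cell-killing and DMSO as no toxicity.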
S2 tox: Viability Counterscreen for Primary qHTS for Inhibitors of ATXN expression | S2 cells (HEK-293 line with an ATXN2-luciferase reporter) viability, CellTiter-Fluor protease fluorescence, 24 h | Potency, µM (doses to about 56.7 µM), hits mostly cytotoxic | hit rate 0.49% among 400,000 | AID 651635, 2014; further: nearly all actives have a fitted effect of over 40% in size
ATXN2 expr inh: Primary qHTS for Inhibitors of ATXN expression | HEK-293 ATXN2-luciferase reporter, luminescence, 24 h | Potency, µM (series often up to 57 µM), inactives show at the highest dose activity change, negative = inhibition, hits mostly inhibitors | hit rate 0.72% among 360,000; further: on the % scale 0 is the no-effect control and ±100 the full control effect; nearly all actives have a fitted effect of over 55% in size
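qHTS (up to 57 uM final) was run with 24 h compound exposure of reporter cells at 37 °C. Each well was multiplexed: SteadyGlo luminescence measured ATXN2-luciferase expression after a fluorogenic Gly-Phe-AFC viability readout (25 uM final).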
HT1080-NT tox: qHTS for induction of synthetic lethality in tumor cells producing 2HG: qHTS for the HT-1080-NT fibrosarcoma cell line | HT-1080-NT fibrosarcoma viability, CellTiter-Glo ATP luminescence, 48 h | Potency, µM (doses to about 46.1 µM), for the others: at the highest dose activity, negative = less viability, most hits filed as cytotoxic | hit rate 1.6% among 360,000 | AID 686970, 2013;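 further: NT is the 2HG producing partner of a matched IDH1 knockdown line; 0% = DMSO-treated cells and -100% = media-only wells without cells; nearly all actives have a fitted effect of over 55% in size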
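Fibrosarcoma NT cells, 750 per well in 5% FBS RPMI, were exposed to compound for 48 hours. Viability: CellTiter-Glo luminescence.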
HT1080 IDH1KD tx: qHTS for induction of synthetic lethality in tumor cells producing 2HG: qHTS for the HT-1080-IDH1KD cell line. HT-1080 IDH1 knockdown viability, ATP luminescence, 48 h. Potency, µM (series often up to 46.1 µM), without a hit: at the top dose activity, negative = toxicity, usual class: cytotoxic. hit rate 2% among 360,000;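 further: 0% = DMSO wells and -100% = cell-free medium wells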
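IDH1KD HT-1080 cells, 750/well, RPMI + 5% FBS; compound pinned after 2 h settling; 48 h, 37 °C; CellTiter-Glo luminescence; % activity normalised to DMSO and no-cell wells; curves fitted, classed by r2 and efficacy.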
The depositor's hits bear a star; i = inactive; ? = inconclusive; . = not tested or not shown; ! = repeats disagree; [ ] = remark or other dose. The call rests on the fitted dose curve; in most records, active means well fitted curve in the direction sought with a large enough effect; inconclusive means small, poorly fitted or top-dose-only effect, or another doubt; inactive means no such curve, though single readings can be large; an effect the other way counts as inactive or inconclusive. Potency means the concentration at half of the fitted maximal effect.

SMILES	TGFb inhibitor	HepG2 viability	S2 tox	ATXN2 expr inh	HT1080-NT tox	HT1080 IDH1KD tx
CCOC(=O)C1CCCCN1Cc1nc(N2CCN(C(C)=O)CC2)c2ccccc2n1 (stereo unspecified)	.	.	i	.	.	.
Cc1cccc(Cn2nc(C(C)(C)C)cc2C(=O)Nc2ccc(F)cc2)c1	?	13µM*	?	?	?	?
COc1ccc(CCNc2c(C)c(C)nc3ncnn23)cc1	-49%	-33%	i	-32%	10µM*	7.1µM*
CN(Cc1ccc(OC(F)F)cc1)C(=O)c1cccc(S(=O)(=O)N2CCN(Cc3ccccc3)CC2)c1	10µM*	-4%	i	?	-22%	-17%
Cc1ccc(C(O)c2ccncc2)cc1 (stereo unspecified)	12%	-14%	i	-8%	3%	-9%
NC1=NC[C@H](Cc2ccc(O)cc2)N1CCCCC1CCCCC1	?	-22%	?	?	-24%	-28%
Cc1ccc(-c2csc(NC(=O)CCNC(=O)c3ccccc3Cl)n2)cc1	?	-21%	?	.	-10%	-18%
C=C1C(=O)O[C@H]2[C@H]1[C@H](OC(=O)/C(C)=C\C)C[C@]1(CO1)[C@@H]1[C@H](OC(C)=O)C=C(C)[C@]21O	?	0%	?	4%	5%	?
COc1ccccc1CCc1nc2ccccc2n1C1CCN(C(=O)c2cn3ccsc3n2)CC1	.	.	i	.	.	.
CCn1c(-c2ccccc2F)nc2cc(C(=O)N3CCCC(CO)C3)cc(NC(C)=O)c21 (stereo unspecified)	.	.	i	.	.	.
Cc1ccc(S(=O)(=O)NC(C)(C)CN2CCC(Cc3ccccc3)CC2)cc1	18µM*	-26%	i	-26%	?	?
CC(CC(=O)Nc1ccc2c(c1)c(=O)n(C)n2-c1cccs1)c1ccccc1 (stereo unspecified)	8%	-5%	?	-4%	?	4.1µM*
Cc1ccc(OCCCN2CCC(C(O)(c3ccccc3)c3ccccc3)CC2)cc1	.	.	.	?	?	18µM*
CN(c1ncccc1CNc1nc(Nc2ccc3c(c2)CC(=O)N3)ncc1C(F)(F)F)S(C)(=O)=O	.	.	.	4.3µM*	.	.
Cc1ccc(-n2c(=O)c3c(C)c(C(=O)N(C)C)sc3n(CC(=O)N(C)c3ccccc3)c2=O)cc1C	0%	-13%	.	.	.	.
Cc1ccc(-c2nc(Nc3ccc(N4CCOCC4)cc3)c3ccccc3n2)cc1	?	-39%	.	-42%	18µM*	21µM*
COCc1c(C(=O)NCC2CCCN(C)C2)cnn1-c1ncc2c(n1)-c1ccccc1CCC2 (stereo unspecified)	.	.	i	.	.	.
O=[N+]([O-])c1cc(Cl)cc(/C=N/NC(=S)Nc2ccc(S(=O)(=O)N3CCOCC3)cc2)c1O	-18%	-8%	?	-36%	?	3.7µM*
CCOC(=O)c1c(C)[nH]c(C)c1S(=O)(=O)NCCN1CCN(c2cc(Cl)ccc2C)CC1	11µM*	-115%	i	.	?	?
Cc1ccc(/C=C2/SC(=S)N(CCCC(=O)Nc3ccc(O)cc3)C2=O)cc1	?	-52%	?	2.5µM*	16µM*	21µM*
CCc1nnc(NC(=O)CSc2nnc(-c3ccccc3NC(=O)c3ccccc3)o2)s1	-17%	-24%	i	-10%	13µM*	-25%[9.24 µM]
CCN1C/C(=C/c2ccc(OC)c(O)c2)C(=O)/C(=C/c2ccc(OC)c(O)c2)C1	?	-2%	?	.	?	?
CCC(CO)NC(=O)C(=O)Nc1c2c(nn1-c1ccc(F)cc1)CSC2 (stereo unspecified)	0%	-7%	i	14%	.	.
O=C(Nc1ccc(N2CCCC2)cc1)c1ccc(Br)o1	-1%	0%	i	48%	6%	12%
CCc1nc(N)nc(N)c1-c1ccc(NCCN)c([N+](=O)[O-])c1	?	.	?	-32%	.	.
SMILES	TGFb inhibitor	HepG2 viability	S2 tox	ATXN2 expr inh	HT1080-NT tox	HT1080 IDH1KD tx
CCOC(=O)CC(S(=O)(=O)c1ccccc1)S(=O)(=O)c1ccccc1	?	-99%	?	.	?	21µM*
CCCCC[C@@H](C)N1C[C@@H](COCc2ccccc2)Oc2cc(N3CC[C@@H](N(C)C)C3)ccc2S1(=O)=O	.	.	28µM*	?	21µM*	18µM*
CCN(CC)c1ccc(C(=C2C=CC(=[N+](CC)CC)C=C2)c2ccc(S(=O)(=O)O)cc2S(=O)(=O)[O-])cc1	-7%	-50%	?	?	23µM*	?
Cn1cc(CNC2CCN(c3cccc(NC(=O)c4cccnc4)c3)CC2)cn1	.	.	i	.	.	.
CCOC(=O)C1Nc2ccc(C(F)(F)F)cc2C2c3ccccc3CC12 (stereo unspecified)	?	-101%	?	25µM*	?	?
COc1cc(C(=O)OCC(=O)Nc2ccc(S(=O)(=O)NC3=NCCCCC3)cc2)cc(OC)c1OC	-1%	-9%	.	.	1%	2%
Cc1ccc2nc(NC(=O)c3ccccn3)sc2c1	0%	-51%	?	?	15µM*	2.3µM*
O=C(Nc1cccnc1)c1ccc(COc2cc(Cl)ccc2Cl)o1	?	-5%	i	-30%	?	23µM*
CCc1cc2c(=O)c(-c3cnn(-c4ccccc4)c3)coc2c(CN2CCOCC2)c1O	?	0%	i	?	17%	8%
O=C(c1ccc2c(Cl)c3c(nc2c1)CCCC3)N1CCN(c2cccc(Cl)c2)CC1	?	3%	i	3%	.	.
CC(=O)N1CCC[C@H]1C(=O)NCC1Cc2cc(F)cc(-c3ccc(F)c(C)c3)c2O1 (stereo partly specified)	.	.	i	.	.	.
